# The entries come from a sample that favours hits as a whole.
# Pf Dd2 growth = qHTS Primary assay for Inhibitors of Plasmodium falciparum Dd2 growth in vitro; P. falciparum Dd2 growth, SYBR Green, 72 h; Potency, µM (titrated, usually from 28.9 µM), inactives show at the highest dose activity, negative = inhibition, usual class: inhibitors; 4.3% of 120,000 active; AID 1347417, 2020; active means well fitted inhibition curve with a large enough effect;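 further: plate controls were DMSO vehicle for no effect and reference drug for full effect; nearly all actives have a fitted effect of over 65% in size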
#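 Readout: SYBR Green fluorescence, 485 nm excitation, 535 nm emission, after ~16 h lysis at 37C. Before that, Dd2-infected red cells (2.5% hematocrit) grew 72 h with compound, 29 uM top final concentration.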
# * marks the source's active call; other numbers are inactive results; i = inactive; [ ] = remark or other dose. Potency means the concentration at half of the fitted maximal effect.
SMILES,Pf Dd2 growth
COc1ccccc1N1CCN(C(=O)C[C@@H]2CCNC[C@@H]2Cc2cc(-c3ccccc3)on2)CC1,-28%
COc1cccc(CNC(=O)c2ccc(Cn3c(SCc4ccccc4)nc4cccnc43)cc2)c1,10µM*
CCN1C(=O)C2CC3(CCN(Cc4cn(C)c5ccc(OC)cc45)CC3)CN2C1=O (configuration not stated),i
CCN1C(=O)c2ccccc2Sc2ccc(NC(=O)Nc3cc(C)cc(C)c3)cc21,-11%
Cc1ccc(CN2CCC3(CCNCC3)C2)c(Cl)c1Cl,13µM*
Cn1cc(C(=O)NCC2CN(C(=O)Cc3cccc(Oc4ccccc4)c3)CC23CN(c2ccccc2)C3)cn1 (configuration not stated),-21%
Cc1csc(NC(=O)c2cnc3c(c2)N(C(=O)Cc2ccc(C(C)C)cc2)CCC3)n1,7.1µM*
Cc1cc(N2CCN(C(=O)CCCS(N)(=O)=O)CC2)cc(C)n1,-5%
CN(c1ccccc1)S(=O)(=O)c1ccc(NC(=O)c2nc(S(C)(=O)=O)ncc2Cl)cc1,15%[5.79 µM]
O=C(Cn1cc(C(F)(F)F)ccc1=O)N1CCC2(CCCNC2=O)C1 (configuration not stated),-11%
O=C(NC1CCN(c2ccc(F)cc2)C1=O)c1ccccc1Cl (configuration not stated),-8%
O=C(c1ccccc1F)N1CCC2(CC1)C(=NC1CCCC1)NC(=O)N2c1cc(F)cc(F)c1,-5%
COCCn1c(=O)n([C@H]2CCCN(S(=O)(=O)c3cn(C)cn3)C2)c2ncccc21,2%
O=C(NCc1cccs1)c1nc(-c2cccnc2)c2ccccn12,-7%
COc1cccc(N2C(=O)NC(=NC3CCCC3)C23CCCN(CCC(C)C)C3)c1 (configuration not stated),13µM*
Cc1nn(-c2ccc(C(F)(F)F)cc2)c(C)c1[C@@H]1C=C[C@@H](NC(=O)CSCC(=O)O)C1,i
CN(C)C(=O)N1CCCCC12Cc1ccccc1NC2=O (configuration not stated),-3%[44.1 µM]
O=S(=O)(c1ccccc1)N1Cc2ccccc2CC2(CCN(Cc3cccnc3)C2)C1 (configuration not stated),6.3µM*
COCCNC(=O)c1cc(C2CC2)nc2c1c(C1CCCN1)nn2-c1ccccc1 (configuration not stated),11µM*
Cc1cc(CN2CCC(n3cc[nH]c3=O)CC2)no1,29%[44.1 µM]
Cc1ccccc1Cn1c(SCc2ccc(C(=O)NCc3cccs3)cc2)nc2ccncc21,10µM*
COc1ccc(-c2n[nH]c3c2CC(=O)N(CCOc2ccccc2)C3)cn1,-17%[44.1 µM]
Cc1ccc(-c2cc(C(=O)O)n(C)c2)cc1,32%
COc1cccc(CN2CC[C@H]3COC(=O)N3c3cc(C)ccc3C2)c1,1%[44.1 µM]
O=C(O)CCC(=O)N1CCN(C2CCNCC2)C(=O)C1,11%
SMILES,Pf Dd2 growth
COc1ccc(Cl)cc1NC(=O)CSc1nc2c([nH]c3ccccc32)c(=O)n1-c1ccccc1,4.5µM*
O=C(c1ccc2c(c1)N(Cc1ccc(Cl)cc1)C(=O)c1ccccc1S2(=O)=O)N1CCc2ccccc21,i
COc1ccc(-c2n[nH]c3c2CC(=O)N(Cc2ccccn2)C3)cc1F,-16%[44.1 µM]
CC(=O)c1ccc(NC(=O)Cn2cccc2-c2nc(-c3ccc4c(c3)OCO4)no2)cc1,6%
O=C(c1ccncc1)N1CCC(N2C(=O)C3(CCCCC3)C2c2ccncc2)CC1 (configuration not stated),-5%
COc1ccc(-n2cc(CN3CCCC(CO)C3)c(-c3cccc(F)c3)n2)cc1 (configuration not stated),13µM*
O=C1Nc2ccc(-c3cccc(C(F)(F)F)c3)cc2C(=O)N2CCN(C(=O)c3ccco3)C[C@@H]12,i
Fc1ccc(C2=CC(c3ccc(F)cc3)n3c(nc4ccccc43)N2)cc1 (configuration not stated),67%
COCc1nc(C2CCCN(C(=O)c3ccncc3)C2)no1 (configuration not stated),12%
COc1ccc(C(=O)N2CCCC(c3nc(-c4cccnc4)no3)CCNC(=O)CC2)cc1 (configuration not stated),-27%
O=C([C@H]1C[C@H](Oc2ccccc2)CN1C(=O)c1ccccc1F)N1CCOCC1,-3%
Cc1cccc(-n2ccnc2SCC(=O)Nc2ccc(F)cc2F)c1C,3%
COc1ccc(-c2cn3c(n2)sc2cc(C(=O)Nc4ccc(C)cc4C)ccc23)cc1,-8%
CCOC(=O)C1CCCN(C(=O)Cn2ncc3c(C)n(Cc4ccc(Cl)cc4)c(C)c3c2=O)C1 (configuration not stated),-18%
C=CCNC(=O)O[C@@H]1CC[C@]2(C)C(CC[C@@H](O)[C@H]2CC(=O)NCc2ccc3c(c2)OCO3)[C@]1(C)CO (some centres not stated),-13%
CCNC(=O)O[C@@H]1CO[C@H]2[C@@H]1OC[C@@H]2n1cc(C(=O)OC)nn1,21%[44.1 µM]
O=C(NCCCN1CCc2ccccc2C1)C1CCCCC(=O)N1Cc1ccccc1 (configuration not stated),4µM*
Cc1ncccc1C(=O)N1CCC(COc2ccc3c(cnn3CC[S+](C)(=O)[O-])c2)CC1,-7%
CCC(C)OC(=O)/C(C#N)=C\c1ccc(-c2ccccc2Cl)o1 (configuration not stated),79%
O=C(NC1CCCc2c1[nH]c1ccc(F)cc21)C1(c2ccccc2)CCOCC1 (configuration not stated),-18%
CCOc1ccccc1C1NC(=O)N(CC(=O)Nc2ccc(C)cc2)C2=C1C(=O)OC2 (configuration not stated),-14%

# High-throughput results (PubChem)
